# Measurements: PMC7862700, “An all-to-all approach to the identification of sequence-specific readers for epigenetic DNA modifications on cytosine”
# Tests used:
# Assay in all cases: DAPPL (digital affinity profiling via proximity ligation, sequencing); 10 mM Tris-HCl pH 7.5, 50 mM NaCl, 1 mM DTT, 4% glycerol, room temperature, 30 min; GST-TFs on glutathione beads, 16-mer random dsDNA library, 0.1% formaldehyde crosslink after washing; high values mean tight binding
# [1] = target: T1, FLI1 (Homo sapiens, UniProt Q01543 1-452); details: protein: recombinant; tags: N-terminal GST; dsDNA, one strand shown
# T1 sequence: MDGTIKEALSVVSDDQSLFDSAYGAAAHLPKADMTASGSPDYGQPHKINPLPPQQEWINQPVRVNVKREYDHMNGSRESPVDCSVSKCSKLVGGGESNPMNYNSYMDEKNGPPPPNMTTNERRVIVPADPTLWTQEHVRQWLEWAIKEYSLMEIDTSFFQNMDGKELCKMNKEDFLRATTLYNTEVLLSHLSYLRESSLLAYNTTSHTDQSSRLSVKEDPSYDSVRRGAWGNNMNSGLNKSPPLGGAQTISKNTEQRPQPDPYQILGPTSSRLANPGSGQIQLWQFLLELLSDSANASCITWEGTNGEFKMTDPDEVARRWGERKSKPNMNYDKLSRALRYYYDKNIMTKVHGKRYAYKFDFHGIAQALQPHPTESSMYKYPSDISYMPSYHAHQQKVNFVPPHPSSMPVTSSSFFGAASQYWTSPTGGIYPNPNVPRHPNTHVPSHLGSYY
# Outline: (§1)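 The binding signal reported is, for every hexamer, its read frequency for a factor over its read frequency for the tag-only sample. Reads came from pools of yeast-expressed, GST-fused human transcription factors on glutathione beads, barcoded with DNA and mixed with that sample, which were incubated with 200 nmole of a random double-stranded 16-mer DNA library in Tris/NaCl/DTT/glycerol buffer at room temperature for 30 min. After washing, the pools were crosslinked with 0.1% formaldehyde, proximity-ligated with BsaI/T4 ligase for 1 h at 37 °C, PCR-amplified and sequenced on an Illumina NextSeq500.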
# [2] = target: T2, ELK1 (Homo sapiens, UniProt P19419 1-428); details: protein: recombinant; tags: N-terminal GST; dsDNA, one strand shown
# T2 sequence: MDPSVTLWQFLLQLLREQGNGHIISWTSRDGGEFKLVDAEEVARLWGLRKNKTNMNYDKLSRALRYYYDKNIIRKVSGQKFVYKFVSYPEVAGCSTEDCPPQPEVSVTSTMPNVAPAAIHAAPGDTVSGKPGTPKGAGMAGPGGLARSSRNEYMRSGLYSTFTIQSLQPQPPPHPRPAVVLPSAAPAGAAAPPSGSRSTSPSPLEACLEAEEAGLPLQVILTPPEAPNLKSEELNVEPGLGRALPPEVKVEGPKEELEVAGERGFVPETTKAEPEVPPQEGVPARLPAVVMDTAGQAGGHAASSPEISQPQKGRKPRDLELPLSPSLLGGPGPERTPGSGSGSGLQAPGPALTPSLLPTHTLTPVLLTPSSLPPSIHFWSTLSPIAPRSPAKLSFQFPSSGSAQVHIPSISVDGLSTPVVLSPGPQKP
# Outline: as §1
# [3] = target: T3, GABPA (Homo sapiens, UniProt Q06546 1-454); details: protein: recombinant; tags: N-terminal GST; dsDNA, one strand shown
# T3 sequence: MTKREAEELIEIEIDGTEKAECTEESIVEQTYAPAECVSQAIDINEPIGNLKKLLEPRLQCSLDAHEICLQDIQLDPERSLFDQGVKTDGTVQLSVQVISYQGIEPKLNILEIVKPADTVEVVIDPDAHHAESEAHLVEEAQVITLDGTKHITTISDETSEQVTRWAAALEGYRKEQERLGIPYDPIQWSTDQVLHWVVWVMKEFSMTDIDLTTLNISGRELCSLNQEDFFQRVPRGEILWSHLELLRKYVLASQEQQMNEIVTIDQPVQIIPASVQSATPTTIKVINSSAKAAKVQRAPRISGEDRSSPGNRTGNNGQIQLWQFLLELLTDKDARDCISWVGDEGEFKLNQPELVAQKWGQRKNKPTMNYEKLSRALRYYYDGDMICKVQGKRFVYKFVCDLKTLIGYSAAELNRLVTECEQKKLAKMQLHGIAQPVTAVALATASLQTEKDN
# Outline: as §1
# [4] = target: T4, ERG (Homo sapiens, UniProt P11308 1-479); details: protein: recombinant; tags: N-terminal GST; dsDNA, one strand shown
# T4 sequence: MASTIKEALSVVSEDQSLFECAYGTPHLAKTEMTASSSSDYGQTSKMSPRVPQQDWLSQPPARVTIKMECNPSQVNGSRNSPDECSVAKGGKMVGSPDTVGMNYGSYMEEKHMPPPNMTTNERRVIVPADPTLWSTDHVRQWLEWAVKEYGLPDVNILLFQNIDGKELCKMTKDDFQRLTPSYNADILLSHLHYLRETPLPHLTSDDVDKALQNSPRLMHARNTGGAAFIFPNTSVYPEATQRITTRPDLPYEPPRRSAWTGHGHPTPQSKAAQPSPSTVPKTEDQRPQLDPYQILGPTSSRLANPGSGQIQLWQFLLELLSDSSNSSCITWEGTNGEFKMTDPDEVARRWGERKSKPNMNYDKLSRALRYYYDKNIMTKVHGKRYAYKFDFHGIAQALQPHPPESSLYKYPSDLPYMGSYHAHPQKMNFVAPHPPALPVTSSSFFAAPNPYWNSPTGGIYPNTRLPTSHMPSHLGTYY
# Outline: as §1
# [5] = target: ELF1 (Homo sapiens, UniProt P32519 1-619); details: protein: recombinant; tags: N-terminal GST; dsDNA, one strand shown
# Outline: as §1
# [6] = target: T5, EHF (Homo sapiens, UniProt Q9NZC4 1-300); details: protein: recombinant; tags: N-terminal GST; dsDNA, one strand shown
# T5 sequence: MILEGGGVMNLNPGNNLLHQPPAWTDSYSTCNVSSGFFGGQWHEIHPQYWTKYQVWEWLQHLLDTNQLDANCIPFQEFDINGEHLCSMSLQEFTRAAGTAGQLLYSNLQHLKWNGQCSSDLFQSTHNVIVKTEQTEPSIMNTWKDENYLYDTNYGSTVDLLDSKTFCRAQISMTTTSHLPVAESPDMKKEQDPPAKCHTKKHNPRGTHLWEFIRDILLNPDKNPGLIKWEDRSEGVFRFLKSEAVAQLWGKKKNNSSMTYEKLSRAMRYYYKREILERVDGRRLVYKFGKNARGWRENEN
# Outline: as §1
# [7] = target: SPI1 (Homo sapiens, UniProt P17947 1-270); details: protein: recombinant; tags: N-terminal GST; dsDNA, one strand shown
# Outline: as §1
# [8] = target: SPIB (Homo sapiens, UniProt Q01892 1-262); details: protein: recombinant; tags: N-terminal GST; dsDNA, one strand shown
# Outline: as §1
# [9] = target: T6, ELK3 (Homo sapiens, UniProt P41970 1-407); details: protein: recombinant; tags: N-terminal GST; dsDNA, one strand shown
# T6 sequence: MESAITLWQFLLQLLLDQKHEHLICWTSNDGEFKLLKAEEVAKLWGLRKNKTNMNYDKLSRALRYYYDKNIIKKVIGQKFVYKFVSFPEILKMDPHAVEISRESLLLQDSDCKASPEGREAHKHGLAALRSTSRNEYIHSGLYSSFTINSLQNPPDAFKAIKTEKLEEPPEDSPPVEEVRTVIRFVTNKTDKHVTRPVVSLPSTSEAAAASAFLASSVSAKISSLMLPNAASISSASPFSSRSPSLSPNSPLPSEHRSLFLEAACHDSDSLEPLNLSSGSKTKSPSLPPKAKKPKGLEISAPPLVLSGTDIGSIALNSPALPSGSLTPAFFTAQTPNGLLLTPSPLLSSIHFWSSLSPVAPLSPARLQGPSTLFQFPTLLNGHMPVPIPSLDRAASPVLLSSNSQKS
# Outline: as §1
# [10] = target: T7, FEV (Homo sapiens, UniProt Q99581 1-238); details: protein: recombinant; tags: N-terminal GST; dsDNA, one strand shown
# T7 sequence: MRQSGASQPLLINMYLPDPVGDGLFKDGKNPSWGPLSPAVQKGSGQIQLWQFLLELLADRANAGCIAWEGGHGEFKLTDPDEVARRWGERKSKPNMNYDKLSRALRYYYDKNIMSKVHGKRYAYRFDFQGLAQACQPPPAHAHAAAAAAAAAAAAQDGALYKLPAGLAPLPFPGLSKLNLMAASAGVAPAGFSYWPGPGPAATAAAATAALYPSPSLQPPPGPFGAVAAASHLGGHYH
# Outline: as §1
# [11] = target: ETV5 (Homo sapiens, UniProt P41161 1-510); details: protein: recombinant; tags: N-terminal GST; dsDNA, one strand shown
# Outline: as §1
# [12] = target: HSF1 (Homo sapiens, UniProt Q00613 1-529); details: protein: recombinant; tags: N-terminal GST; chain copies: 3; dsDNA, one strand shown
# Outline: as §1
# [13] = target: T8, SPIC (Homo sapiens, UniProt Q8N5J4 1-248); details: protein: recombinant; tags: N-terminal GST; dsDNA, one strand shown
# T8 sequence: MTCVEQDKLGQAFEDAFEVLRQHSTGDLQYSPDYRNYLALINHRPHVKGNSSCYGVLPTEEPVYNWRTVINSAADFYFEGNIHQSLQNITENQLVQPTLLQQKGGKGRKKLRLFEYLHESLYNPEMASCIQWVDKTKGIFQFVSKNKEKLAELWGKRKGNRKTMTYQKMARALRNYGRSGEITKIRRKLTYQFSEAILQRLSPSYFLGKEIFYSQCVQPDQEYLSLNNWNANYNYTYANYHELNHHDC
# Outline: as §1
# [14] = target: ELF4 (Homo sapiens, UniProt Q99607 1-663); details: protein: recombinant; tags: N-terminal GST; dsDNA, one strand shown
# Outline: as §1
# [15] = target: T9, ELK4 (Homo sapiens, UniProt P28324-2 1-405); details: protein: recombinant; tags: N-terminal GST; dsDNA, one strand shown
# T9 sequence: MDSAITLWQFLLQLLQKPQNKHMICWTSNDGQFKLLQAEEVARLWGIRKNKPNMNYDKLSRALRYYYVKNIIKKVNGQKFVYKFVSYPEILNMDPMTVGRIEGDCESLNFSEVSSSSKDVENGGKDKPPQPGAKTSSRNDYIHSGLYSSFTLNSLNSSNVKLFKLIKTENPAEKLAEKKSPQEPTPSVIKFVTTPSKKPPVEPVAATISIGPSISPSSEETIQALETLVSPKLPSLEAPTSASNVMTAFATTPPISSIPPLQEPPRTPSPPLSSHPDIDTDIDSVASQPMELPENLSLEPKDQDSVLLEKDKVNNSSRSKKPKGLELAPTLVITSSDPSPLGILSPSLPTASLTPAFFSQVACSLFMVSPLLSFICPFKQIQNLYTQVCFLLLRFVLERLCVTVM
# Outline: as §1
# [16] = target: T10, ELF3 (Homo sapiens, UniProt P78545 1-371); details: protein: recombinant; tags: N-terminal GST; dsDNA, one strand shown
# T10 sequence: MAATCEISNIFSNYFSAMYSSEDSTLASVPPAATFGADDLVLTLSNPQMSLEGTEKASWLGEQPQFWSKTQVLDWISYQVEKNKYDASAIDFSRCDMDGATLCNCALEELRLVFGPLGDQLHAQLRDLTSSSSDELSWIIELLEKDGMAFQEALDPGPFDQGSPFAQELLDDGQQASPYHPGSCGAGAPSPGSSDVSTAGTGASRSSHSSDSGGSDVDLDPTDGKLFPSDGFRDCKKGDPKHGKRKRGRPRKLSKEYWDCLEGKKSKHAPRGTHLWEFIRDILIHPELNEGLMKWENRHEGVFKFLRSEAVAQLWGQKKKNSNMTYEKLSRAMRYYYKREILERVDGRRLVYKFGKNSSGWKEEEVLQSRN
# Outline: as §1
# [17] = target: CRX (Homo sapiens, UniProt O43186 1-299); details: protein: recombinant; tags: N-terminal GST; dsDNA, one strand shown
# Outline: as §1
# [18] = target: ETV1 (Homo sapiens, UniProt P50549 1-477); details: protein: recombinant; tags: N-terminal GST; dsDNA, one strand shown
# Outline: as §1
# CRX, sequence (O43186 whole entry): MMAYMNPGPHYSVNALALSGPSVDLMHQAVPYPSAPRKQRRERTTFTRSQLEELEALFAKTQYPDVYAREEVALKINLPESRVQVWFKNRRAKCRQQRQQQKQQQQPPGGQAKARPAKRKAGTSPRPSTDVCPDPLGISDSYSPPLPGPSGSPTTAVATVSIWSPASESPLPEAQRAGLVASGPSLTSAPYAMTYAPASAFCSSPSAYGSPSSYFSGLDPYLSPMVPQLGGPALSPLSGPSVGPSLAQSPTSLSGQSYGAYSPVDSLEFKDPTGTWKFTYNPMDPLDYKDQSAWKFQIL
# SPIB, sequence (Q01892 whole entry): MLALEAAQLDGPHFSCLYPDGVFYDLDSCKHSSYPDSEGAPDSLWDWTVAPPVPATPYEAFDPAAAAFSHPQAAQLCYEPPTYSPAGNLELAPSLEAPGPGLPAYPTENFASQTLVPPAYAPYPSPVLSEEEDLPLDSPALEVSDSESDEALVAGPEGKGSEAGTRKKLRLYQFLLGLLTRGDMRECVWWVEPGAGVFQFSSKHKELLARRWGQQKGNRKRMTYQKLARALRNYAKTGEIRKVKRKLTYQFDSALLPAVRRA
# ELF1, sequence (P32519 whole entry): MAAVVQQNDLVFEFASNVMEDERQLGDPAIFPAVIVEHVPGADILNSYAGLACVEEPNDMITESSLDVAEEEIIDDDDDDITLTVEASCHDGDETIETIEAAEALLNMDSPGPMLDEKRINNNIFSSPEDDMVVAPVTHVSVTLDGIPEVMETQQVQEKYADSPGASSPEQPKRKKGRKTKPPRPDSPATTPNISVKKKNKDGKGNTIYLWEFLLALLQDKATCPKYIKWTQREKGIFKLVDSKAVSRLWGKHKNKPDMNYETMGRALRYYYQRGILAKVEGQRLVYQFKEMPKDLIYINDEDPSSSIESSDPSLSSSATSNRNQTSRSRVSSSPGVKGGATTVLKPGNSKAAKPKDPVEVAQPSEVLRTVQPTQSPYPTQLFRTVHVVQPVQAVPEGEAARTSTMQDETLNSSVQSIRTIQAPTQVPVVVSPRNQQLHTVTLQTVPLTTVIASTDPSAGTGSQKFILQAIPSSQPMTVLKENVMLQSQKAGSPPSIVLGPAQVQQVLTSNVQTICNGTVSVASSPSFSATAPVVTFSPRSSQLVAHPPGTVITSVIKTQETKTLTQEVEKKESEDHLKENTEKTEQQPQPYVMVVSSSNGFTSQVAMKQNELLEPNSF
# ETV1, sequence (P50549 whole entry): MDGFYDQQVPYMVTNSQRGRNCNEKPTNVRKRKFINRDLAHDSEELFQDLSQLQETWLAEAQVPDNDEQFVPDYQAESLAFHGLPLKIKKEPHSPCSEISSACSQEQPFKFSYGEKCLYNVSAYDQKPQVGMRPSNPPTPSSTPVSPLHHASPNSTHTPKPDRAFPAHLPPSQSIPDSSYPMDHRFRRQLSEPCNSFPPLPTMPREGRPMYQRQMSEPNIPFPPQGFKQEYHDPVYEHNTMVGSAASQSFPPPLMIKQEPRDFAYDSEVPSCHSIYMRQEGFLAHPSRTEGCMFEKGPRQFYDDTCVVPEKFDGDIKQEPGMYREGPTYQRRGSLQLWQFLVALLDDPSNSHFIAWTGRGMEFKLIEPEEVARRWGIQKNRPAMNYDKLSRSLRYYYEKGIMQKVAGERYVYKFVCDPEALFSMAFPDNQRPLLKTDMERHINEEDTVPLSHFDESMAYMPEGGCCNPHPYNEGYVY
# ELF4, sequence (Q99607 whole entry): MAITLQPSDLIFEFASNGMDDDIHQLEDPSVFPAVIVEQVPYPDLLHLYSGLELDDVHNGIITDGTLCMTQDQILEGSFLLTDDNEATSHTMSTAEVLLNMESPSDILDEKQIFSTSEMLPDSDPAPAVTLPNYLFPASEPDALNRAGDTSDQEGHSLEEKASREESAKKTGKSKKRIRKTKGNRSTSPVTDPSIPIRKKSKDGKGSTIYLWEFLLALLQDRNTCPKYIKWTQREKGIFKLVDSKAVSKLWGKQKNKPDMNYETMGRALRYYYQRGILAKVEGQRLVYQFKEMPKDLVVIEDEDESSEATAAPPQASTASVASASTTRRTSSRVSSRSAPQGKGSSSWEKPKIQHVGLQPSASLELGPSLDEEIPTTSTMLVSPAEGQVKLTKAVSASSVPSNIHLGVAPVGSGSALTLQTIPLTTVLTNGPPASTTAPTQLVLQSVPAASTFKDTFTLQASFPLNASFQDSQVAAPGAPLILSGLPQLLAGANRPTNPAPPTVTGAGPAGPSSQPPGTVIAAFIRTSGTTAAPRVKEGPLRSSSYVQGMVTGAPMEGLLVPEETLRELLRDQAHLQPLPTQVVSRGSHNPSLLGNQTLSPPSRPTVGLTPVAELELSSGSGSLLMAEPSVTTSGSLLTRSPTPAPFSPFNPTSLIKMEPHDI
# HSF1, sequence (Q00613 whole entry): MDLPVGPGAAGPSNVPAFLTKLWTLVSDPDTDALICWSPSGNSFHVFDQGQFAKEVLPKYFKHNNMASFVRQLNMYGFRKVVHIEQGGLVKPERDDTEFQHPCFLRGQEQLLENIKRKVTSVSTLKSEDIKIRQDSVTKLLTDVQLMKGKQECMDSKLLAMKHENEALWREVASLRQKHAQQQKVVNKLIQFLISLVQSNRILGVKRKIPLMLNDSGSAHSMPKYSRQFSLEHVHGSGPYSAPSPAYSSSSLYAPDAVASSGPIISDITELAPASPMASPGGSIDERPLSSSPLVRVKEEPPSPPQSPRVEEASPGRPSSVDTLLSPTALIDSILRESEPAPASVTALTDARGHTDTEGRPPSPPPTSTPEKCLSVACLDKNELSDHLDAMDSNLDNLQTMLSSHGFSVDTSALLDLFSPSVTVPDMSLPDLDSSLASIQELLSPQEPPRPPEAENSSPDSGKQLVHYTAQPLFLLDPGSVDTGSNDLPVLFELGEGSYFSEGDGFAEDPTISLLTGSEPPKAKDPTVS
# ETV5, sequence (P41161 whole entry): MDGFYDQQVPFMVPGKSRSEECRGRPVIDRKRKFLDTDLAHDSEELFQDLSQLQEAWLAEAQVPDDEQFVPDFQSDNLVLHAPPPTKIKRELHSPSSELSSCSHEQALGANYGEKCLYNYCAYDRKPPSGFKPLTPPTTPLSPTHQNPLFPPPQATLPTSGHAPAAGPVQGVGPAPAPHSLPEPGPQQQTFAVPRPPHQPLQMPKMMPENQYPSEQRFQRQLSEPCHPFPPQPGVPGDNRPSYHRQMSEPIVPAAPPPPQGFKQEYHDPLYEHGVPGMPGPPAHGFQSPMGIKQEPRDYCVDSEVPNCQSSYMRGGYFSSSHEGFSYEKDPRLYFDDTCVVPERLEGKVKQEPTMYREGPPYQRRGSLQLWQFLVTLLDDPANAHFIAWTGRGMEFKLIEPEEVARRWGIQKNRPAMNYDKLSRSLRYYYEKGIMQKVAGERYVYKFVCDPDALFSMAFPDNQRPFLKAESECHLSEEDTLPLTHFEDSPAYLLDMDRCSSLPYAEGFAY
sequence,measurement,setting,value
CGAACT,binding signal,[1],"1.16 fold enrichment (6-mer frequency, TF over GST control)"
same,binding signal,[2],"1.17 fold enrichment (6-mer frequency, TF over GST control)"
same,binding signal,[3],"1.24 fold enrichment (6-mer frequency, TF over GST control)"
same,binding signal,[4],"1.06 fold enrichment (6-mer frequency, TF over GST control)"
same,binding signal,[5],"1.24 fold enrichment (6-mer frequency, TF over GST control)"
same,binding signal,[6],"1.17 fold enrichment (6-mer frequency, TF over GST control)"
same,binding signal,[7],"1.16 fold enrichment (6-mer frequency, TF over GST control)"
same,binding signal,[8],"1.03 fold enrichment (6-mer frequency, TF over GST control)"
same,binding signal,[9],"1.13 fold enrichment (6-mer frequency, TF over GST control)"
same,binding signal,[10],"1.16 fold enrichment (6-mer frequency, TF over GST control)"
same,binding signal,[11],"1.19 fold enrichment (6-mer frequency, TF over GST control)"
same,binding signal,[12],"1.48 fold enrichment (6-mer frequency, TF over GST control)"
same,binding signal,[13],"1.01 fold enrichment (6-mer frequency, TF over GST control)"
same,binding signal,[14],"1.12 fold enrichment (6-mer frequency, TF over GST control)"
same,binding signal,[15],"1.15 fold enrichment (6-mer frequency, TF over GST control)"
same,binding signal,[16],"1.02 fold enrichment (6-mer frequency, TF over GST control)"
same,binding signal,[17],"1.05 fold enrichment (6-mer frequency, TF over GST control)"
same,binding signal,[18],"1.1 fold enrichment (6-mer frequency, TF over GST control)"
